Bioassay records as filed in PubChem BioAssay.
Shown are actives, neighbours in structure and some others; about 3.8% of the full set was active somewhere.
PrPC TRFRET = cell surface PrPC inhibition, primary TR-FRET screen; inhibition, % at 13.8 µM; P04156; actives 0.43% (n = 370,000); AID 720596; TR-FRET read-out; in the data active means inhibition above about 24%; further: 0% = median of the test wells and 100% = reference compound wells
Mtb FBA inh = Mtb fructose-bisphosphate aldolase inhibition; purified M. tuberculosis FBA, fluorescence read-out; inhibition, % at 1 µM; P9WQA3; actives 2.3% (n = 360,000);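 further: 0% = vehicle and 100% = reference inhibitor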
Target sequence (P9WQA3 whole entry, looked up): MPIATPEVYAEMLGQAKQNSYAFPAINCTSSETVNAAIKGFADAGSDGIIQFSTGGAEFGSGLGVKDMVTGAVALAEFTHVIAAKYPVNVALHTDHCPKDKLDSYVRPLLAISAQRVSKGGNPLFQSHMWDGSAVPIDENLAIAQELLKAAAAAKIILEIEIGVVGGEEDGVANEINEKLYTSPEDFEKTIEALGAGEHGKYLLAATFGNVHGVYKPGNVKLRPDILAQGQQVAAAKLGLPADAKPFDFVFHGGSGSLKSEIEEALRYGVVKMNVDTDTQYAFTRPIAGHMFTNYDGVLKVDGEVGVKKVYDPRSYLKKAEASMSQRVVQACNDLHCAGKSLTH
GDH-TPI counter-1 = GDH-TPI coupled enzyme inhibition counter-screen; GDH-TPI coupled enzyme counterscreen, NADH absorbance; inhibition, % at 4.8 µM; actives 1.2% (n = 360,000); AID 588335; in the data active means inhibition above about 30%;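 further: 0% = DMSO wells and 100% = wells lacking the enzyme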
Y pestis TopoI = Y. pestis Topo-I inhibition via cleavage products. actives 0.064% (n = 360,000). AID 504884. Y. pestis Topo-I cleavage product accumulation, plate reader. activity, % at 10 µM; in the data active means activity above about 50%, passing the limit was not always enough
PrP 5UTR inh = inhibition of PrP 5' UTR reporter expression; cell-based PrP 5' UTR mRNA reporter, plate reader; inhibition, % (concentration not given with the values); actives 0.35% (n = 340,000); AID 488862; in the data active means inhibition above about 52%; further: 0 = median of the neutral control wells
Mtb hypoxia inh = reduces hypoxia-regulated biosensor signal in M. tuberculosis; fluorescence inhibition, % (test concentration not listed); M. tuberculosis hypoxia-regulated fluorescent reporter, fluorescence; actives 0.1% (n = 300,000); in the data active means fluorescence inhibition mostly above about 23%, no sharp cut-off; inactive means mostly below about 17%
Mtb FBA confirm = Mtb FBA inhibition, confirmed; actives 78% (n = 5,600); inhibition, % at 1 µM; shares compounds with Mtb FBA inh; purified M. tuberculosis FBA, fluorescence read-out;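 further: 0% = vehicle wells and 100% = reference inhibitor wells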
GDH-TPI counter-2 = counter-screen for M. tuberculosis FBA inhibitors: GDH-TPI coupled enzyme inhibition; shares compounds with Mtb FBA inh; GDH-TPI coupled enzyme counterscreen, fluorescence; inhibition, % at 1 µM; actives 81% (n = 5,600); AID 652141; in the data active means inhibition above about 10%
* marks the source's active call; other numbers are inactive results; / = not tested or not shown; + = active, no number. Unless noted, no stated cut-off is given here; in the data, active means inhibition above about 27%; inactive means the rest.

SMILES	PrPC TRFRET	Mtb FBA inh	GDH-TPI counter-1	Y pestis TopoI	PrP 5UTR inh	Mtb hypoxia inh	Mtb FBA confirm	GDH-TPI counter-2
CC(C)Oc1ccc(C(=O)C(=Cc2cccs2)c2nc3ccccc3o2)cc1	/	/	/	/	/	7	/	/
Cc1ccc2oc(-c3cccc(N)c3)nc2c1	-2	78*	2	3	-37	19	63*	58*
O=C(c1ccc(Cl)cc1)C1CCCN(C(=O)c2csnn2)C1 (stereo unspecified)	11	-1	5	-4	-24	19	/	/
COC(=O)C1=C(c2ccc(-c3ccccc3)c(F)c2)CC2CCC1N2C(=O)N1CCCC1 (stereo unspecified)	/	/	/	/	/	14	/	/
Cc1c(C(=O)NN=Cc2cccs2)nc2ccccn12	/	/	/	/	/	11	/	/
O=C(NCc1ccco1)c1cc2ccccc2o1	-5	-2	2	10	-39	/	/	/
NC(=Nc1ccccc1)NC(=O)c1nc(Cl)c(N)nc1N	-13	23	22	0	-34	-1	/	/
N=c1c(C(=O)NCc2ccc(F)cc2)cc2c(=O)n3ccccc3nc2n1Cc1cccnc1	-7	102*	11	-3	7	-3	152*	116*
COc1ccc(-c2cn3nc(SCC(=O)NC4CCCCC4)ccc3n2)cc1	1	28*	10	3	-49	/	74*	41*
CC(C)(C)c1ccc(C=NOCC(=O)NCc2ccccc2)cc1	/	/	/	/	/	5	/	/
CCOC(=O)Nc1nnc(-c2ccc(OC)c(OC)c2)s1	7	62*	12	5	-7	/	72*	58*
O=C(c1cc2c(s1)-c1ccccc1OC2)N1CCc2ccccc2C1	-2	25	1	13	-28	6	/	/
CSc1nnc(-c2sc(-c3ccccc3)nc2C)n1C	-3	54*	12	2	-12	-1	10	6
O=C(NC1CCCCC1)c1ccc2ccccc2c1O	-4	28*	27	-7	/	/	5	-3
CCC(C)C(C(=O)N1CCN(C(=O)OC(C)(C)C)CC1)n1cc(C(Cc2ccc(O)cc2)NC(=O)OC(C)(C)C)nn1 (stereo unspecified)	/	/	/	/	/	2	/	/
COc1ccc(-c2cc3cc(OC)c(OC)cc3cn2)cc1	10	89*	10	20	-67	-3	45*	33*
COc1cc2c(cc1OC)CN(Cc1ccccc1)CC2	-1	8	17	-4	-13	-6	/	/
CC(C)(C)NC(=O)c1ccc2nccnc2c1	1	-4	18	10	-18	11	/	/
NNC(=O)c1cc2c(ccc3ccccc32)o1	5	6	5	5	-30	6	/	/
CC(=O)Nc1cccc(-c2cn3ccccc3n2)c1	-4	43*	8	-5	-27	6	40*	41*
C/C(C=NNC(=O)c1cc(-c2ccc3ccccc3c2)n[nH]1)=C\c1ccco1	/	/	/	/	/	-4	/	/
COc1ccc(-c2c(C(F)(F)F)[nH]n3c(=O)cc(-c4ccccc4)nc23)cc1	6	39*	0	-3	-44	-2	88*	84*
COc1ccccc1N1CCN(N=Cc2cc(Br)ccc2F)CC1	/	/	/	/	/	-6	/	/
CC1CN(C(C)CO)C(=O)c2cccc(NS(=O)(=O)c3ccc(Cl)cc3)c2OC1CN(C)CC1CCCCC1 (stereo unspecified)	/	/	/	/	/	19	/	/
Cc1cccc(N2C(=O)N3C(c4ccc(F)cc4)C4C(=O)N(C5CCCCC5)C(=O)C4[C@]3(Cc3ccc(Cl)cc3)C2=O)c1 (stereo partly specified)	/	/	/	/	/	12	/	/
SMILES	PrPC TRFRET	Mtb FBA inh	GDH-TPI counter-1	Y pestis TopoI	PrP 5UTR inh	Mtb hypoxia inh	Mtb FBA confirm	GDH-TPI counter-2
COc1ccc(C2=NN(c3ccccc3)C(c3ccc(OC)c(OC)c3)C2)cc1 (stereo unspecified)	7	80*	11	19	-48	-1	53*	51*
Cc1ccsc1/C=N\Nc1cn[nH]c(=O)c1Cl	-8	-3	30	1	-28	/	/	/
COC(=O)C1CCN(C(=O)COC(=O)c2cc(-c3ccccc3)nc3ccc(OC)cc23)CC1	/	83*	22	-8	-14	11	58*	51*
CCN(CC)CCOC(=O)c1cccc2c1-c1ccccc1C2O (stereo unspecified)	-1	29*	-4	-2	-24	1	46*	35*
CCCC(=O)NC(c1ccccc1)c1ccc2cccnc2c1O (stereo unspecified)	23	1	5	-3	19	/	/	/
COc1ccccc1-c1nc(C(N)=O)c2[nH]c(=O)n(-c3cccc(C)c3)c2n1	-1	48*	29	37	-9	6	+	195*
COc1ccccc1CCNC(=O)C(=O)c1cn(CC(=O)N2CCOCC2)c2ccccc12	-16	80*	3	31	-10	6	104*	85*
Cc1ccc(C=NNc2ccc(F)cc2F)s1	/	/	/	/	/	-5	/	/
CC(=O)N1CCN(CCN2C(C)=CC(=C(C#N)C#N)C=C2C)CC1	1	2	11	-2	11	-1	/	/
COc1ccccc1-c1cn(-c2ccccc2)c(=S)[nH]1	-4	7	-1	-1	-20	-10	/	/
CCCNC(=O)C1(CC2CC(c3ccccc3)=NO2)CCN(C(=O)c2cc(OCC)c(OCC)c(OCC)c2)CC1 (stereo unspecified)	6	29*	0	13	3	/	169*	128*
N=c1c(C(=O)NC2CCCCC2)cc2c(=O)n3ccccc3nc2n1Cc1ccccc1	-16	55*	0	4	-2	3	167*	134*
Cn1c(CNC(=O)c2ccccc2F)nnc1SCC(=O)Nc1nnc(C2CC2)s1	0	5	7	6	-5	2	/	/
CCOc1nc(-c2ccc(OC)cc2)ccc1-c1noc(C)n1	3	76*	9	-2	-15	-1	92*	78*
COc1ccccc1-c1cc(NC(C)=O)c2ncc(-c3ccc(S(C)(=O)=O)cc3)n2c1	10	59*	16	22	/	/	71*	62*
CCn1cc(C=C2SC(=O)N(CC(=O)Nc3ccc4c(c3)OCO4)C2=O)c2ccccc21	/	/	/	/	/	0	/	/
COc1ccccc1CNC(=O)C(=O)c1cn(CC(=O)N2CCCC2)c2ccccc12	-3	-1	14	48	-13	-3	/	/
COc1cc2c(c(OC)c1OC)-c1ccc(O)c(=O)cc1[C@@H](NC(C)=O)CC2	-7	-1	28	-2	0	/	/	/
Cc1ccc(F)cc1NC(=O)CCNC(=O)c1ccc([N+](=O)[O-])cc1	-27	37*	0	4	-30	2	163*	124*
COc1ccc2c(COC(=O)[C@@H]3CCCN3S(=O)(=O)c3ccc(Cl)cc3)cc(=O)oc2c1	5	51*	7	0	1	-13	102*	76*
CCCCn1nc2cc(C(=O)NCCc3cccs3)ccc2c1OCC	3	62*	0	13	-26	20	125*	103*
CN(C)C(=O)/C(=C\c1ccc(-c2cccc([N+](=O)[O-])c2)o1)NC(=O)c1ccccc1	-26	2	20	-3	13	5	/	/
O=C(NCc1cccnc1)c1ccc(-c2cc(Cl)ccc2Cl)o1	9	-5	-2	-8	-21	16	/	/
